Data: PubChem BioAssay AID750 (Sanford-Burnham Center for Chemical Genomics, 2007)
Hit rate of the full screen: of about 86,000 compounds, about 140 (0.16%) were called active. The sample holds actives, similar compounds and a random draw of the others, so the mix is not that of the screen.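 How the source made its calls: active means activation factor of at least 2 for MT1-MMP transcription at 10 µM; inactive means the rest.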

Assay: MT1-MMP promoter reporter activation – cell-based, luciferase luminescence, primary screen (AID 750)
Details: HT1080 MT1-MMP promoter luciferase reporter, overnight, at 10 µM, stronger effect = higher value

Activation factor, inactive:
Cc1nn(C(C)CC(=O)O)c(C)c1C (stereo unspecified) 1.2, CCOC(=O)c1ccc2c(c1)nc(C)n2CC 1.6, C=CCn1c(SCc2c(C)noc2C)nc2sc3c(c2c1=O)CCC(C)C3 (stereo unspecified) 0.6, O=C(NCCN1CCN(Cc2ccccc2)CC1)c1cc2c(=O)[nH]c3ccccc3c2s1 1, CCCNC(=S)N1CCC(NC(=O)C23CC4CC(CC(C4)C2)C3)CC1 1.2, O=C(Nc1nccs1)c1cc(S(=O)(=O)N2CCOCC2)c(Cl)cc1Cl 1, CCCc1nnc(NC(=O)c2cccs2)s1 1.4, COC(=O)C1=C(C)N=C2SC(C)C(=O)N2C1/C=C/c1ccccc1 (stereo unspecified) 1.1, CC(C)C[C@@H](N)c1nnc(SCC(=O)c2ccc(Cl)cc2)o1 1.1, CCN(CC)C(=O)CSc1nc2ccccc2n1CC(=O)N1CCN(c2ccccc2OC)CC1 1.1, CCOCN(C(=O)Cn1c(C(C)O)nc2ccccc21)c1c(C)cccc1CC (stereo unspecified) 1.2, Cc1ccc(-c2csc(NC(=O)Cc3cccs3)n2)cc1C 1.3, Cc1cc(Oc2ccccc2)nc(N2CCOCC2)n1 1.1, CCCCCCSc1nsc(N)n1 1.4, O=C(NCc1ccccc1Cl)c1csc2c1CCCCC2 1.1, Cc1ccc2c(c1)c1ncn(CCC3=CCCCC3)c(=O)c1n2C 1.3, CC(C)C(OC(=O)c1cccs1)C(=O)NC1CCCCC1 (stereo unspecified) 1.3, COc1ccc(C2=NOC3(CC(=O)N(c4ccc(C)cc4)C3=O)C2)cc1 (stereo unspecified) 1.2, CCC(C)(C(=O)NC1CCCCC1)N(C)C(=O)c1ccc2c(c1)OCO2 (stereo unspecified) 1, C=C(C)C(=O)Nc1cccc(C(C)=O)c1 1.3, Cc1ccc(CNC(=O)COc2ccc(S(=O)(=O)NC(C)C)cc2)cc1 1.1, CCCCc1nc(NCCN)c(C#N)c2c1CSC(C)(C)C2 1.4, COc1ccc(/C=N/Nc2nc3ccccc3o2)cc1OC 1.7, COC(=O)[C@@]1(Cc2ccccc2)C=C[C@@H](C)N1 1.2, Cc1cc(NC(=O)CN2CCCC(C)C2)n(-c2nc3ccccc3s2)n1 (stereo unspecified) 1.2, COc1ccc(C(=O)Nc2ccc(S(=O)(=O)NC(C)C)cc2)cc1 1.1, O=C(CCc1ccccc1)NCC#CC(O)c1ccc(Br)cc1 (stereo unspecified) 1.2, CC1CC(C)CN(CC(=O)N2c3ccccc3CCc3ccccc32)C1 (stereo unspecified) 1.1, CC1(C)Cc2cccc(OCC(N)=O)c2O1 1.2, Cc1[nH]n(-c2ccc(Cl)cc2)c(=O)c1/C=N/n1c(C)nc2ccccc2c1=O 1, CCOC(=O)c1c(C)nc2c(c1C)c(=O)oc1ccccc12 1.1, CN(C)S(=O)(=O)c1ccc(NC(=O)COC(=O)c2n[nH]c3ccccc23)cc1 1.3, CSc1nc(C)cc(SC(C(C)=O)C(=O)Nc2ccccc2)n1 (stereo unspecified) 1.1, O=C(NCc1ccc2c(c1)OCO2)C12CC3CC(CC(C3)C1)C2 1, O=C(c1cc2c(s1)CCC2)N1CCN(c2ccccc2)CC1 1.1, COc1ccccc1CCNC(=O)c1cnccn1 1.2, Cc1ccccc1-n1nc(C)c2cc(C(=O)NC3CC3)sc21 1.1, Cc1cccc(C(=O)N2CCCN(C(=O)c3cccc(C)c3)CC2)c1 1, CC1(C)N=C(c2ccccn2)C(C)(C)N1O 1, C=C(Cl)COC(=O)C1C2C=CC(C2)C1C(=O)O (stereo unspecified) 1.1, CCOC(=O)Nc1sc(C(=O)N(C)C)c(C)c1C(=O)OCC 1, CCOC(=O)c1[nH]c(C)c(C(=O)OCC(=O)N2c3ccccc3CC2C)c1C (stereo unspecified) 1, CN(C)c1nc(N)nc(CSc2ccccn2)n1 1.1, Cn1c(=N)n(CC(O)c2ccccc2)c2ccccc21 (stereo unspecified) 1.5, CCOn1c(SC(C)C)nc2ccccc2c1=O 1.1, Cc1ccn(C(CC(=O)c2ccc(Br)cc2)C(=O)O)n1 (stereo unspecified) 1.1, CCN(CC(=O)NC1CCS(=O)(=O)C1)c1nc(-c2cccnc2)nc2ccccc12 (stereo unspecified) 1.1, CCOC(=O)C1=C(CCc2ccccc2)NC(=O)NC1c1ccc2ccccc2c1 (stereo unspecified) 1.4, COc1ccccc1NC(=O)CC(NCCN(C)C)C(=O)O (stereo unspecified) 1, O=C(CCn1c(SCC(=O)c2ccccc2)nc2ccccc2c1=O)NCc1ccc(F)cc1 1.1, O=C(Nc1nnc(SCc2c(Cl)cccc2Cl)s1)C1CCCO1 (stereo unspecified) 1.2, CC(C)CC[n+]1ccn(C2=C([O-])c3ccccc3C(=O)/C2=N\S(=O)(=O)c2ccccc2)c1 0.8, CCN1CCN(C(=O)c2cc3cc4ccc(OC)cc4nc3s2)CC1 1.3, OC(CN=c1sc2ccccc2n1CC(O)COc1ccccc1)COc1ccccc1 (stereo unspecified) 1.4, COc1ccccc1NC(=O)C1CCCN(c2cc(C)nc3ncnn23)C1 (stereo unspecified) 1.1, CCOC(=O)CN1C(=O)C(=O)c2cc(C)ccc21 1.1
